The values below come from PubChem BioAssay (NCI).

Holding throughout (test): NCI-60 one-dose screen, 48 h (100 = growth as untreated, 0 = no growth, -100 = all killed)
Holding throughout (details): 10 µM unless noted

For test [1], the system named is DU-145 prostate.
Test [2] has as its system K-562 leukemia.
The test system of test [3] is MALME-3M melanoma.
The subject of test [4] is MDA-MB-231 breast.
In test [5] the test system is RXF 393 renal.
The subject of test [6] is SF-268 CNS.
Test [7] deals with SF-295 CNS.
The test system of test [8] is SF-539 CNS.
Test [9] has as its system UACC-257 melanoma.
In test [10] the test system is M14 melanoma.

About 83,000 compounds went through this panel and 20% of them were active in at least one assay; those are over-represented in the sample as a whole.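 The endpoint reported here, percent growth, reads 100 for growth as untreated, 0 for no net growth and -100 for all cells dead.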 A number with no mark means an inactive call. Calls of active or inactive are those of the source. The calls were made as follows: active = growth percent below 10; inactive = the rest.

On to `COc1cc(/C=C2\CN(C(=O)CCN3CCC(=NO)CC3)C/C(=C\c3cc(OC)c(OC)c(OC)c3)C2=O)cc(OC)c1OC`, for which the growth in test [1] is -94% (active); in test [2], 6.55% (active); in [3] it was -50.4% (active); in test [4] it was -73.5% (active); in [5], -85.1% (active); in test [6], -73% (active). Moreover, the growth in test [7] is -75.4% (active); in [8] it was -60.5% (active); in [9] it was -16.9% (active); in test [10], -46.6% (active).

Take `O=C(O)c1ccc2c(c1Sc1ccccc1)C(=O)c1ccccc1C2=O`: the growth is 107% in test [1]; 112% in [2]; 83.4% in test [3]; 90.1% in test [4]; 98.6% in test [5]; 101% in test [6]. In addition, the growth in [7] is 91.3%; in [8], 84.5%; in test [9], 96.3%; in test [10], 107%.

Take `c1ccc(CSc2ncnc3nc[nH]c23)nc1`: the growth in test [1] is 113%; in [2] it was 96.7%; in test [3] it was 103%; in [4], 97.6%; in [5] it was 119%; in test [6] it was 109%. Further, the growth in test [7] is 104%; in [8], 99.5%; in test [9] it was 120%; in test [10], 101%.

Consider `Oc1ccccc1N=Cc1c(O)ccc2ccccc12`, for which the growth in test [1] was 82.3%; in test [2], 80.3%; in [3], 82.9%; in test [4], 57%; in [5], 79.2%; in test [6] it was 78.4%. For the same molecule, the growth in [7] is 53.9%; in [8] it was 80%; in test [9], 93.2%; in test [10], 62.7%.

With `O=C1/C(=C/c2ccccc2)CN(CCC(=O)N2C/C(=C\c3ccccc3)C(=O)/C(=C/c3ccccc3)C2)C/C1=C\c1ccccc1`, the growth in [1] is 87.6%; in test [2], 11.6%; in test [3], 101%; in test [4], 75.2%; in [5], 57.4%; in test [6] it was 66.6%. For the same molecule, the growth in [7] is 90.7%; in test [8] it was 90.9%; in test [9] it was 93.8%; in [10], 52.4%.

As to `N#Cc1c(N)nc(N)nc1Nc1ccc(Br)cc1`, the growth in [1] is 98.7%; in test [2], 99%; in test [3], 107%; in test [4], 87.3%; in test [5], 94.3%; in [6], 92.5%. Also, the growth in test [7] is 91%; in [8], 89.6%; in test [9] it was 92%; in [10] it was 163%.

With `COc1ccc(C2c3ccc4ccccc4c3Oc3ncnc(N)c32)cc1` (stereo not given), the growth in [1] was 102%; in [2], 41.2%; in [3] it was 93.1%; in test [4], 64.8%; in [5], 85.5%; in test [6] it was 86.2%. Further, the growth in [7] was 87%; in test [8], 88.2%; in test [9], 98.5%; in test [10], 83%.

Regarding `COc1ccc(C/C(C)=C(\c2ccc(OCCN3CCCCCC3)cc2)c2ccc(OC(=O)C3CCCCC3)cc2)cc1`, the growth in test [1] is 72.4%; in test [2], 9.51% (active); in test [3], 66%; in test [4] it was 67.6%; in [5] it was 60.4%; in test [6] it was 64.2%. In addition, the growth in test [7] is 86.1%; in test [8], 74.7%; in test [9], 77.5%; in test [10], 73.1%.

For the molecule `C/C=C/C(N)=O`, the growth in test [1] was 106%; in [2] it was 109%; in test [3], 99.7%; in test [4], 108%; in test [5], 108%; in [6], 104%. Also, the growth in test [7] was 106%; in [8], 101%; in test [9] it was 108%; in test [10], 95.5%.

As to `Cc1cc(=O)oc2cc(Oc3nc(-c4ccc(Cl)cc4)cn4c(-c5ccc(Cl)cc5)cnc34)ccc12`, the growth in test [1] was 69.6%; in test [2], 85.1%; in test [3] it was 43.6%; in [4] it was 73.3%; in test [5], 70.5%; in test [6], 95.9%. Besides, the growth is 120% in [7], 91.8% in test [8], 88.3% in [9] and 64.2% in test [10].

For `C=C1CC2(OC1=O)C(=O)N(CCCCCCCN1C(=O)C3(CC(=C)C(=O)O3)c3ccccc31)c1ccccc12` (stereo not given), the growth in [1] is 58.2%; in test [2] it was 5% (active); in test [3], -61.4% (active); in test [4] it was -9.65% (active); in test [5] it was -32.8% (active); in test [6], 60.3%. In addition, the growth is 82.6% in test [7], 16.9% in test [8], 65% in test [9] and 36.5% in test [10].

With `O=C(COc1cccc(/C=C2/Oc3ccccc3C2=O)c1)Nc1nccs1`, the growth in test [1] is 104%; in test [2] it was 43.3%; in [3], -71% (active); in [4], 66.1%; in test [5], 2.9% (active); in test [6], 30.3%. The growth was 203% in [7], 64.7% in test [8], 89.4% in [9] and 99.7% in [10].

With `CSc1nc(NCCO)c(C#N)c(-c2cccc(N)c2)n1`, the growth in [1] was 106%; in test [2] it was 94.4%; in [3] it was 101%; in [4], 86.4%; in test [5], 113%; in test [6], 96.2%. In addition, the growth is 96.9% in test [7], 91.7% in test [8], 100% in [9] and 100% in test [10].

Regarding `CCCCCCCCCCNC(=O)CCl`, the growth in test [1] was 91.1%; in [2], 85.3%; in test [3], 87.9%; in test [4], 90.4%; in test [5], 75.3%; in test [6], 82.2%. Further, the growth in test [7] is 102%; in test [8] it was 84.1%; in test [9], 84.3%; in test [10] it was 83.9%.
